AMA1 RON2 block: qHTS for Inhibitors of AMA1-RON; Towards Development of Antimalarial Drug Lead: Primary Screen; Potency, µM (highest dose often 58.2 µM), for inactives: top-dose activity change, negative = inhibition, usual class: inhibitors; actives 0.2% (n = 360,000); Plasmodium falciparum AMA1 (3D7) - RON2 peptide interaction; AlphaScreen AMA1-biotinylated RON2 peptide binding; AID 720542, 2013;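 also: 0% = vehicle wells and -100% = peptide control; nearly all actives have a fitted effect of over 45% in size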
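AMA1 (3D7) with his tag at 25 nM final met compounds first, then biotinylated RON2 peptide at 25 nM; detection used donor plus acceptor beads, 10 µg/mL apiece, read by AlphaScreen after 30 min at room temperature.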
Pf growth 96h: Primary qHTS for delayed death inhibitors of the malarial parasite plastid, 96 hour incubation; P. falciparum luciferase reporter growth, 96 h; Potency, µM (doses to about 28.7 µM), without a hit: at the top dose activity change, negative = inhibition, usual class: inhibitors; actives 6.9% (n = 320,000); also: % is scaled to controls: 0 for no effect and ±100 for the full control effect
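Parasite growth measured via integrated firefly luciferase reporter in P. falciparum. Infected erythrocytes at 2% hematocrit, 0.05% parasitemia final were treated 96 hours at 37 C under 5% CO2, and luminescence was read.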
HCV inh: qHTS Assay for Inhibitors of Hepatitis C Virus (HCV) | Huh7.5.1 HCVcc-Cre infection, luciferase reporter, 44 h | Potency, µM (titrated, usually from 41.8 µM), inactives show at the top dose activity change, negative = inhibition, hits mostly inhibitors | actives 3.4% (n = 340,000) | AID 651820, 2012; also: % is scaled to controls: 0 for no effect and ±100 for the full control effect
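After 44 h co-culture of compound, cells and HCVcc-Cre (~0.5 moi), substrate is added for 15 min at room temperature and luciferase measured over 15 sec. Cells were seeded at 1,000/well and pre-cultured 4 h.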
Pf growth 48h: Primary qHTS for delayed death inhibitors of the malarial parasite plastid, 48 hour incubation | Potency, µM (titrated, usually from 28.7 µM), for the others: top-dose activity change, negative = inhibition, most hits filed as inhibitors | actives 5.9% (n = 310,000) | P. falciparum luciferase growth in erythrocytes, 48 h; also: % is scaled to controls: 0 for no effect and ±100 for the full control effect
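Luciferase-expressing parasites in RBCs, 2% Hct / 0.1% parasitemia final; RPMI 1640 + 0.5% Albumax; 37 C, 5% CO2, one generation; luminescence read-out, lower signal = inhibition.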
HCV confirm: qHTS Assay for Inhibitors of Hepatitis C Virus (HCV): Confirmation Assay for Cherry-picked Compounds. shares compounds with HCV inh. HCVcc-Cre infectious virus cell assay, luciferase, inhibition. Potency, µM (doses to about 41.8 µM), for inactives: at the top dose activity, negative = inhibition, most hits filed as inhibitors. actives 78% (n = 640). AID 720575, 2013; also: nearly all actives have a fitted effect of over 80% in size
HCV cytotox: qHTS Assay for Inhibitors of Hepatitis C Virus (HCV): Cytotoxicity Counterscreen for Cherry-picked Compounds. shares compounds with HCV inh. HCV host cell line cytotoxicity counterscreen. Potency, µM (highest dose often 41.8 µM), for the others: at the top dose activity change, negative = cytotoxicity, usual class: inhibitors. actives 22% (n = 640);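 also: 44 h compound exposure; % is scaled to controls: 0 for no effect and ±100 for the full control effect; nearly all actives have a fitted effect of over 55% in size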
Starred values were filed as active, the others as inactive; ? = inconclusive; / = no result shown. Only some compounds are listed: those with a hit (about 11% of all), similar ones and a draw of the others. Calls follow the shape of the dose curve; as a rule, active = well fitted curve in the direction sought with a large enough effect; inconclusive = small, poorly fitted or top-dose-only effect, or another doubt; inactive = no such curve, though single readings can be large; an effect the other way counts as inactive or inconclusive. Potency is read from the fitted curve at half-maximal effect.

SMILES	AMA1 RON2 block	Pf growth 96h	HCV inh	Pf growth 48h	HCV confirm	HCV cytotox
c1ccc(-c2cccc(-c3ccccn3)n2)nc1	-87.5%	39.5%	5.62µM*	1.47µM*	3.53µM*	3.53µM*
COc1cccc(CCc2nnc(N)s2)c1	-1.9%	-2.6%	12.6%	59.2%	/	/
O=C(NCC(=O)N(Cc1cccs1)C(C(=O)NC1CCCC1)c1cccnc1)c1ccco1 (stereo unspecified)	3.9%	33.0%	10.8%	-26.2%	/	/
CCC(C)NC(=O)CSc1nc(-c2cccs2)cc(C(F)(F)F)n1 (stereo unspecified)	-5.9%	5.22µM*	4.47µM*	/	19.9µM*	-35.9%
COc1ccc(-c2sc3ccc(N4CCOCC4)cc3c2C#CCO)cc1	-5.6%	/	3.16µM*	/	4.45µM*	4.99µM*
COc1cccc(Cn2c(NCC(C)C)nc3c2c(=O)n(C)c(=O)n3C)c1	15.6%	?	10.0%	?	/	/
Cc1ccc(-n2nnnc2Sc2nc([N+](=O)[O-])nn2C)c(C)c1	0.0%	/	-9.2%	/	/	/
Cc1ccc2cc(C#N)c(NCCNC(=S)NCCCN(C)C)nc2c1C	4.2%	?	?	?	/	/
CC(C)CC(NC(=O)OCc1ccccc1)C(=O)NC(Cc1c[nH]c2ccccc12)C(=O)O (stereo unspecified)	-3.0%	/	/	/	/	/
COc1ccc(-c2cn3c(C)c(C(=O)NCc4ccc5c(c4)OCO5)sc3n2)cc1	17.8%	/	-7.3%	/	/	/
CN(C)c1ccc(N/C=C/C(=O)c2ccccc2)cc1	?	/	-19.3%	-37.6%	/	/
CC(C)n1c(NCCc2ccccc2)nc2c1c(=O)n(C)c(=O)n2C	2.6%	-14.9%	?	-12.4%	7.91µM*	?
Cc1cc2c(=O)n(Cc3ccco3)c(SCC(=O)NCc3ccco3)nc2s1	-1.5%	/	3.55µM*	?	2.8µM*	35.8%
Cc1cc(N2CCN(Cc3nc(-c4ccc(Cl)cc4)oc3C)CC2)cc(C)n1	-10.1%	?	2.24µM*	?	9.95µM*	?
COc1ccc(C(=O)NNC(=O)c2ccc(F)c(S(=O)(=O)N3CCOCC3)c2)cc1	-3.2%	/	1.3%	/	/	/
Cc1cccc(C(=O)N=c2c(C#N)cc3c(=O)n4cccc(C)c4nc3n2Cc2ccco2)c1	?	13.1µM*	5.62µM*	/	3.96µM*	0.4%
Cc1cccc(NC(=O)COc2cccc3c2CCN(C)C3=O)c1C	4.1%	?	?	?	/	/
C=C(c1ccc(O)cc1)c1ccc(O)cc1	-8.9%	-6.8%	8.91µM*	-12.6%	14.1µM*	42.4%
O=C(NC1CCCC1)C1CCN(c2cnccn2)CC1	-14.4%	?	13.9%	35.6%	/	/
O=Cc1cn(CC(=O)Nc2ccc3c(c2)OCO3)c2ccccc12	-5.3%	8.8%	10.0%	-12.2%	/	/
Oc1ccc(CN2CCN(c3ccccc3)CC2)c2cccnc12	-0.6%	-16.9%	7.94µM*	7.38µM*	7.05µM*	22.3µM*
CCOc1ccc(CCNc2nc3c(c(=O)n(C)c(=O)n3C)n2CC)cc1OCC	2.6%	-9.3%	5.62µM*	12.3%	6.28µM*	14.1µM*
Cc1cc2[nH]c3c(c[n+](C)c4ccccc34)c2cc1C	-8.1%	?	5.01µM*	0.465µM*	15.8µM*	?
CCCCN(C)C(=O)c1sc(=O)n(Cc2c(C)cccc2C)c1C	-4.0%	/	/	/	/	/
Cc1c(NCc2cc(Cl)cc(Cl)c2O)c(=O)n(-c2ccccc2)n1C	34.4%	-19.1%	?	/	/	/

Compound activity deposited in PubChem BioAssay by National Center for Advancing Translational Sciences (NCATS).
